SMILES strings stand for the structures. Results filed as inconclusive are left out. Where a call stands in place of a potency, no number is given. A number with no mark means an inactive call. Calls of active or inactive are those of the source. The call rests on the fitted dose curve; in most records, active means well fitted cell-killing curve with a large enough effect in the repeat runs; inconclusive means weak or mixed curves, or effect the other way; inactive means flat fitted curve, though single readings scatter.
Potency means the concentration at half of the fitted maximal effect.

The test in a line: qHTS assay to identify small molecule agonists of the TGF-beta/Smad signaling pathway - cell viability counter screen (AID 1346829). Further: nearly all actives have a fitted effect of over 45% in size. On activity change, negative = cytotoxicity: top concentration of the series differs between compounds. The settings on record: SBE-bla HEK293T viability, CellTiter-Glo luminescence, 5 h; series mostly up to 76.8 µM. In a few lines: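 Tox21 qHTS format: SBE-bla HEK 293T cells treated with DMSO-dissolved compounds for 5 hr; CellTiter-Glo luminescence after 30 min at room temperature.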
For orientation: In qHTS, concentration-response curves come from the screen itself.
In the case of `NC(=O)CCl`, the Potency entry was “inactive”.

For `CCOCCOC(C)=O`, the Potency result is “inactive”.

For `O=[N+]([O-])c1c2ccccc2cc2ccccc12`, the Potency entry was “inactive”.

Regarding `C[CH2][Hg][N]1C(=O)C2C(C1=O)C1(Cl)C(Cl)=C(Cl)C2(Cl)C1(Cl)Cl` (stereo unspecified), the activity change, negative = cytotoxicity is 0.501% [at 15.8 µM].

In the case of `N#CSCSC#N`, the Potency result was “inactive”.

For the compound `Oc1ccc(C2(c3ccc(O)cc3)CCCCC2)cc1`, the Potency entry is “inactive”.

As to `COc1cc(C=O)cc2c1[C@H](COC(N)=O)[C@]1(OC(C)=O)ON2C[C@H]2[C@@H]1N2C(C)=O`, the Potency entry was “inactive”.

For the compound `CCCN(CCC)c1c([N+](=O)[O-])cc(S(N)(=O)=O)cc1[N+](=O)[O-]`, the Potency is 58.6 µM (active).

As for `c1ccc2cc3c(cc2c1)-c1cccc2cccc-3c12`, the Potency entry is “inactive”.

As for `Oc1ccc(C(=C(Cl)Cl)c2ccc(O)cc2)cc1`, the Potency result was “inactive”.

As for `N#Cc1c(-c2ccc(Cl)cc2)[nH]c(C(F)(F)F)c1Br`, the Potency result was “inactive”.

For `O=c1[nH]c2ccccc2n1CCCN1CCC(n2c(=O)[nH]c3cc(Cl)ccc32)CC1`, the Potency entry is “inactive”.

Take `Nc1ccc(Cc2ccc(N)c(Cl)c2)cc1Cl`: the Potency result is “inactive”.

In the case of `CCN(CC)c1c([N+](=O)[O-])cc(C(F)(F)F)c(N)c1[N+](=O)[O-]`, the Potency entry was “inactive”.

With `CC(C)(C)C(O)/C(=C\c1ccc(Cl)cc1Cl)n1cncn1` (stereo unspecified), the Potency entry is “inactive”.

`Clc1ccc(CSC(Cn2ccnc2)c2ccc(Cl)cc2Cl)cc1` (stereo unspecified): the Potency result is “inactive”.

On to `Clc1ccc(CO/N=C(\Cn2ccnc2)c2ccc(Cl)cc2Cl)c(Cl)c1`, for which the Potency result is “inactive”.

For the compound `O=C(CCl)C(Cl)Cl`, the Potency entry was “inactive”.

`C=CCC1=C(C)C(OC(=O)C2C(C=C(C)C)C2(C)C)CC1=O` (stereo unspecified): the Potency result was “inactive”.

`CCCCCCCCc1ccc(O)cc1`: the Potency entry is “inactive”.

Turning to `N#CCCC(Br)(C#N)CBr` (stereo unspecified), the Potency result was “inactive”.

Source of the values: PubChem BioAssay (Tox21).
